Source: the supplement of paper PMC11732987, “Enantioselective OTUD7B fragment discovery through chemoproteomics screening and high-throughput optimisation” (Communications Chemistry, 2025)

Tests used:
Test in all cases: log2 ratio of Biotin-Ahx-Ub-VS probe labelling (fragment/DMSO); higher = less target engagement (more negative = stronger competition), active = hit call of the paper (q ≤ 0.05, log2 ratio ≤ -1)
Conditions in all cases: compound concentration: 200 uM; treatment time: 3 h
USP19 = target: T1, USP19 (UniProt O94966)
T1 sequence (whole entry): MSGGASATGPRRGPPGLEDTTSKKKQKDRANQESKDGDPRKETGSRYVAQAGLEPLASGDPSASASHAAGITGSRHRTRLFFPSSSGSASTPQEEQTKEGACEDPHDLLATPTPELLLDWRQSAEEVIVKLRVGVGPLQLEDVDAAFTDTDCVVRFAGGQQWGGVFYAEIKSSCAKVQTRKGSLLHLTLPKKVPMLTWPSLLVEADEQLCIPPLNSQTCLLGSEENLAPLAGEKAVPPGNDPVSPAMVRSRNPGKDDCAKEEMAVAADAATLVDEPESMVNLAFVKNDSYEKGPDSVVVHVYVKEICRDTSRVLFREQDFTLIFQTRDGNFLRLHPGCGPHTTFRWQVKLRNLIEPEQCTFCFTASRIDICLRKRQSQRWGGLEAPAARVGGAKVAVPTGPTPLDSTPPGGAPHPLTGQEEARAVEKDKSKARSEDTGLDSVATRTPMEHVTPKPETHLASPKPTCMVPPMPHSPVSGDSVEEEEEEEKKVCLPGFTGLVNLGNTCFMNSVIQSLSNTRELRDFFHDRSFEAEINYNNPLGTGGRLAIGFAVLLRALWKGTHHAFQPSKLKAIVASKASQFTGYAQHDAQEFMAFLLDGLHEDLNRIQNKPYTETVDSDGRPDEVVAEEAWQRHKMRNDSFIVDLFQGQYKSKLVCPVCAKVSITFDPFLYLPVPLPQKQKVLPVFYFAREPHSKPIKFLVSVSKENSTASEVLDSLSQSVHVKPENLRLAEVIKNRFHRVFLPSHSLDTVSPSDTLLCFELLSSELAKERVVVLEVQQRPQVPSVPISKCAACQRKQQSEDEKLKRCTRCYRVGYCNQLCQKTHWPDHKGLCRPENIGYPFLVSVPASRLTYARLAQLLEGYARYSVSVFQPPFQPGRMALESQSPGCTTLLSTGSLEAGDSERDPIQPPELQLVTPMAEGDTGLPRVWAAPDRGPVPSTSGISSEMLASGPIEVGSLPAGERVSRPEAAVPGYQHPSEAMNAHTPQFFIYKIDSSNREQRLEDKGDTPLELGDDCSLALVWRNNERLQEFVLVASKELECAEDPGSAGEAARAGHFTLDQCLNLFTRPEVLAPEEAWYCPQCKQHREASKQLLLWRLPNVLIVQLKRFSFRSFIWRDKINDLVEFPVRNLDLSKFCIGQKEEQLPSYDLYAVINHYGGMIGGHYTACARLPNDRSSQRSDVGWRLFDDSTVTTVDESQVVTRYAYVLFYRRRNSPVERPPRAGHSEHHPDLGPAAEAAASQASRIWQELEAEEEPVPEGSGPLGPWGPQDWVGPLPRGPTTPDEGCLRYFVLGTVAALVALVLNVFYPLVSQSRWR
Method in brief: (§1)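 Labelled DUBs from HEK293T lysate were NeutrAvidin-enriched, digested with LysC and trypsin, and run by diaPASEF LC-MS/MS. Before that, each 495 µg sample in Tris/CHAPS/IGEPAL buffer with protease inhibitors was treated in triplicate with fragment at 200 µM or vehicle for 3 h, then with Biotin-Ahx-Ub-VS at 0.5 µM final for 1 h. Values are average log2 ratios of fragment over vehicle by unpaired t-test, based on global-median-normalised Spectronaut label-free quantities from proteins with ≥2 unique peptides.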

USP22 = target: T2, USP22 (UniProt Q9UPT9)
T2 sequence (whole entry): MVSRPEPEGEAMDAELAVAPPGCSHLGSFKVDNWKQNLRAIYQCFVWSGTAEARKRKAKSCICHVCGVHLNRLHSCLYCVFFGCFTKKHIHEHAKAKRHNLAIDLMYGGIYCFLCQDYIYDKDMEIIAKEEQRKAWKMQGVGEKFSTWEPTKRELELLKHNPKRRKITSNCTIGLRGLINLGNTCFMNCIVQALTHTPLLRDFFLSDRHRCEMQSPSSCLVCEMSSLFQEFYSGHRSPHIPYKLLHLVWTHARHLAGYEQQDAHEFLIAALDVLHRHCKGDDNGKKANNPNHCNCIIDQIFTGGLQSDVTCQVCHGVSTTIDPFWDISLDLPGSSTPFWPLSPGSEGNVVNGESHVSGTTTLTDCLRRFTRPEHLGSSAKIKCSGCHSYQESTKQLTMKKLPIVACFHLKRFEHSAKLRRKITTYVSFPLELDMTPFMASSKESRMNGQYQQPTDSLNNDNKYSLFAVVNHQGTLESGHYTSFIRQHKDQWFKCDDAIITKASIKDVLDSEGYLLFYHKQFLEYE
Method in brief: as §1

USP24 = USP24 (UniProt Q9UPU5)
Sequence of USP24 (Q9UPU5 whole entry): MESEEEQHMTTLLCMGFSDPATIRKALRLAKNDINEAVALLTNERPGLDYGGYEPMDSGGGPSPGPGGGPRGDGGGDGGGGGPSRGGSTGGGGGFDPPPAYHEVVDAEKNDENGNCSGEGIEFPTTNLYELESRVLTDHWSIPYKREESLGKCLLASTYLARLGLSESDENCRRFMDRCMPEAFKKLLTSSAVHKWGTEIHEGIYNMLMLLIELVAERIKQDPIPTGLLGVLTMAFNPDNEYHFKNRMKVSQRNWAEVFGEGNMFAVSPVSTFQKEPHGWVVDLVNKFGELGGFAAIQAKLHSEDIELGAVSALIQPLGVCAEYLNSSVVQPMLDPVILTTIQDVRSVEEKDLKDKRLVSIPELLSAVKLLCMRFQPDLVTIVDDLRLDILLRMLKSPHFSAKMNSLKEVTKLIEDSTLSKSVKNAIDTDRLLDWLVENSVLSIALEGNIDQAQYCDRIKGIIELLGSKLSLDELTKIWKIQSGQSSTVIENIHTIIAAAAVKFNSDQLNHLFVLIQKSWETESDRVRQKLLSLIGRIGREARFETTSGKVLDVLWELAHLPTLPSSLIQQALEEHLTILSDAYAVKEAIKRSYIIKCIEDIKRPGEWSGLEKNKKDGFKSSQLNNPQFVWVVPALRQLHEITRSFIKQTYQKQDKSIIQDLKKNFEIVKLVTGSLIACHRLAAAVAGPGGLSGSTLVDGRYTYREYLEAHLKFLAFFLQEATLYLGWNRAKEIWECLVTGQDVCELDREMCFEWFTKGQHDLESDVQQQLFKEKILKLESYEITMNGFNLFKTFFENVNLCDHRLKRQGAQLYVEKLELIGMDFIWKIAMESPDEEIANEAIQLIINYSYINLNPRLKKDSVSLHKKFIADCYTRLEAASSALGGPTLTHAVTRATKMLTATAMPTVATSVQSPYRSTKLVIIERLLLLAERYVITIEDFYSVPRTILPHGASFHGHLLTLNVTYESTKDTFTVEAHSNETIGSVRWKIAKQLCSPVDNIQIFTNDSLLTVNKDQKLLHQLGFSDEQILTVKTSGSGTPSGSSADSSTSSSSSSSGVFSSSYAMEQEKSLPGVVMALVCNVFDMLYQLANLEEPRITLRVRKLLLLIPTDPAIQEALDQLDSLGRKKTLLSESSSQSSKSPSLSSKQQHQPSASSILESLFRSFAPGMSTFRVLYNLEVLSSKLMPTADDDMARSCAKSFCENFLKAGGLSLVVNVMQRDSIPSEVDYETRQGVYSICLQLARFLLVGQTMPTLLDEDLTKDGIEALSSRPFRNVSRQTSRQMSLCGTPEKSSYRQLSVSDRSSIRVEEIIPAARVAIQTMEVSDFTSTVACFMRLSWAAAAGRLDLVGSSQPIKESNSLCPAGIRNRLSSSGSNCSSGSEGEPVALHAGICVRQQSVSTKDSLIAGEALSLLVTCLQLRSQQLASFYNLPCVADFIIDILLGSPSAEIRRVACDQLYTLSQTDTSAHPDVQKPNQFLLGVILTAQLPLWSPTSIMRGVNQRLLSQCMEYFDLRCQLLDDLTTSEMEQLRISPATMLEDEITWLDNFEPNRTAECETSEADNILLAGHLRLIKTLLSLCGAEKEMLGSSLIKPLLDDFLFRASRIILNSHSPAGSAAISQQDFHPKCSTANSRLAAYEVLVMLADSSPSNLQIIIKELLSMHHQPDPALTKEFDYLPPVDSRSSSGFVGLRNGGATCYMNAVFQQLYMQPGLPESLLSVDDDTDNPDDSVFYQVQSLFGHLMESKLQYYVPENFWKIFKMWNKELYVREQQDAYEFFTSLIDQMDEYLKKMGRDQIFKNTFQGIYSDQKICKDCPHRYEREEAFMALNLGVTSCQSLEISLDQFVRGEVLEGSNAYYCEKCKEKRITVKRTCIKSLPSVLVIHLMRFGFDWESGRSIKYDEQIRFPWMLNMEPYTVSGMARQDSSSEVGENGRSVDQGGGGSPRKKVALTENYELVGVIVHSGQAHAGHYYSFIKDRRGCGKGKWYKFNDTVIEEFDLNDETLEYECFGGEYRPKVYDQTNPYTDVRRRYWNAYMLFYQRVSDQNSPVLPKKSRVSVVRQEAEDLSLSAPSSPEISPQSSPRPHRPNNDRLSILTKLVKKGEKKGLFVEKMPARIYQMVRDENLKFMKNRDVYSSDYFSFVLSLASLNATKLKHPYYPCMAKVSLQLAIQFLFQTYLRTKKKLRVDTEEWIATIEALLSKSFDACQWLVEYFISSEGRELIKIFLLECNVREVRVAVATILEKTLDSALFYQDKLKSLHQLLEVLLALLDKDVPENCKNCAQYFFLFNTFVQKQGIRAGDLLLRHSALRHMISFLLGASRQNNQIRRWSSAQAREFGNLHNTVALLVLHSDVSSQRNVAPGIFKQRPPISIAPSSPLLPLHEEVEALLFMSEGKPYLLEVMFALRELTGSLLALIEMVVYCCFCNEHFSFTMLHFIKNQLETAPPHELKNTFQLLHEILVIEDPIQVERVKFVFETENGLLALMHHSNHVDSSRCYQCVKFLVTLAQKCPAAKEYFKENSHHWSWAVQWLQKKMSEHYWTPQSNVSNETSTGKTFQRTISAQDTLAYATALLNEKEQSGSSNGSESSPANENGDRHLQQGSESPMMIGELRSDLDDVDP
Method in brief: as §1

USP25 = target: T3, USP25 (UniProt Q9UHP3)
T3 sequence (whole entry): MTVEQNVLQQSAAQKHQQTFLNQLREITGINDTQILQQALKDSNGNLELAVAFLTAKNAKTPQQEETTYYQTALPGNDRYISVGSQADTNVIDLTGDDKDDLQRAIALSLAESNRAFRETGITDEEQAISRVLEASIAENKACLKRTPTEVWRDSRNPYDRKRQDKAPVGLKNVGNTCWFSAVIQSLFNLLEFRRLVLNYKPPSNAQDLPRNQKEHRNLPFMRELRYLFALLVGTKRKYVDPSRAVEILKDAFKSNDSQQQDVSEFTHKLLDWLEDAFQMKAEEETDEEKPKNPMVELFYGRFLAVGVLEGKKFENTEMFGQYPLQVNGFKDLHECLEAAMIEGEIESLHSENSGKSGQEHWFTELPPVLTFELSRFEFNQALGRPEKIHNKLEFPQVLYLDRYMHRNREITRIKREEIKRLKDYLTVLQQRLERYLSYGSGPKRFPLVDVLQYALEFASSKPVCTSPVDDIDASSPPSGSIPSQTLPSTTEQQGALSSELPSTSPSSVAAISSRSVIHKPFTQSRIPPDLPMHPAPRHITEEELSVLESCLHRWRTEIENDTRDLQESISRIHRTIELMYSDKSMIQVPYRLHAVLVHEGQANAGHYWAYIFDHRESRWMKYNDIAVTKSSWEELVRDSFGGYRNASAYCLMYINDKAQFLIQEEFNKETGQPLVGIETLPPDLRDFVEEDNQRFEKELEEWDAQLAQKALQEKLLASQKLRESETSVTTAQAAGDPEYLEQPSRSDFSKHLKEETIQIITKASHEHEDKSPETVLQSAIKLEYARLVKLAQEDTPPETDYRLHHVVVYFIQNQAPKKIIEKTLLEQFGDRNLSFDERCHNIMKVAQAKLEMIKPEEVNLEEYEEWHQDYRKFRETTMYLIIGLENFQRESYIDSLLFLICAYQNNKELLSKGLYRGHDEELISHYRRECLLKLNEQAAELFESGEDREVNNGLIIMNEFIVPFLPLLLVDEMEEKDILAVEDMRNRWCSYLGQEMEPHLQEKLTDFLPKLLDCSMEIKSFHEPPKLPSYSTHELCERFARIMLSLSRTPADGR
Method in brief: as §1

USP28 = target: T4, USP28 (UniProt Q96RU2)
T4 sequence (whole entry): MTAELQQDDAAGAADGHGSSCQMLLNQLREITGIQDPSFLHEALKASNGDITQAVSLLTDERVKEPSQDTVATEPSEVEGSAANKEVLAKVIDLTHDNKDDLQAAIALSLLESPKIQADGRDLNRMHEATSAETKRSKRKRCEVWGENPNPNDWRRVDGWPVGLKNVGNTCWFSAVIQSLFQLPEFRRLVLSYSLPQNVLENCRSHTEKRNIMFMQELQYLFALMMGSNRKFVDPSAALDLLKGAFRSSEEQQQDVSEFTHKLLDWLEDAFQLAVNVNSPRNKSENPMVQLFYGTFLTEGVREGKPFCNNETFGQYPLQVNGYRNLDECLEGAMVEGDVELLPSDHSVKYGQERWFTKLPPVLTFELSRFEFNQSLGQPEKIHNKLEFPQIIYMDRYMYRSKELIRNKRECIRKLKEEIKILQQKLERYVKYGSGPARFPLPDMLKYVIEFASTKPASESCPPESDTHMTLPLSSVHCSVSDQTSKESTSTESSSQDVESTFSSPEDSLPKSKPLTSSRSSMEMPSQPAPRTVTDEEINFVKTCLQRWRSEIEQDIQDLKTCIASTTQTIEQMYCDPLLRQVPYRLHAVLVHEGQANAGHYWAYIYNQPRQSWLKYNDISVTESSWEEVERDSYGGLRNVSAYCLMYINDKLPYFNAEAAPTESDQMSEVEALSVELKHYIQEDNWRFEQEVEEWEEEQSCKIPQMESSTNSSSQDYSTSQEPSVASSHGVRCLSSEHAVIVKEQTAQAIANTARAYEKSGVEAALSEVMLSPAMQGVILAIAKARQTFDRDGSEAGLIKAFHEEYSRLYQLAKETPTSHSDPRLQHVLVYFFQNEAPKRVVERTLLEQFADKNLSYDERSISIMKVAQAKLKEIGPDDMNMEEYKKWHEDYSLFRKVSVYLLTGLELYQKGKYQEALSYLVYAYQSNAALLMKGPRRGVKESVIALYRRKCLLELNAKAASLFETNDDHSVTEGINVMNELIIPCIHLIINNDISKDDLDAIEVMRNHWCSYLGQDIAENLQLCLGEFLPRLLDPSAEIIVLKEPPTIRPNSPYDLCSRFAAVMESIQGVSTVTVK
Method in brief: as §1

Measured: log2 ratio of Biotin-Ahx-Ub-VS probe labelling

O=C(CCl)Nc1cccc(NC(=O)c2ccccc2)c1
inactive: USP19 0.0261 | USP22 0.406 | USP24 0.05 | USP25 -0.383 | USP28 -0.173
